# Among all 5,500 compounds or so, about 2,000 (36%) were called active. Roughly 18% stayed inconclusive and do not appear here. The list shows a part of the results. A number with no mark means an inactive call. Cut-off read from the data, not from the text of the source: active = normalized growth mostly below about 0.91 (no sharp cut-off); inconclusive = no clear call, values can overlap the other calls; inactive = mostly above about 0.92.
# Test: chemical genetic growth profiling, strain panel (AID 1159580);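 note: tested at 20 µM; growth read once vehicle control cultures reached saturation at 30 °C; 1 = growth at the plate median or of vehicle wells; lower values mean less growth of the strain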
# Conditions: S. cerevisiae deletion strains, growth OD
smiles,measurement,setting,value
O=c1oc2cc(O)ccc2s1,normalized growth,"locus YAL013W, strain DEP1, active compounds read low",0.999
same,normalized growth,"locus YAL021C, strain ccr4, active compounds read low",1.06
same,normalized growth,"locus YAL026C, strain drs2, active compounds read low",1
same,normalized growth,"locus YAL030W, strain snc1, active compounds read low",0.995
same,normalized growth,"locus YBL061C, strain skt5, active compounds read low",1.01
same,normalized growth,"locus YBR009C, strain hhf1, active compounds read low",0.972
same,normalized growth,"locus YBR021W, strain FUR4, active compounds read low",1.03
same,normalized growth,"locus YBR023C, strain chs3, active compounds read low",1.01
same,normalized growth,"locus YBR171W, strain sec66, active compounds read low",1.02
same,normalized growth,"locus YBR229C, strain ROT2, active compounds read low",0.966
same,normalized growth,"locus YBR231C, strain swc5, active compounds read low",0.965
same,normalized growth,"locus YBR279W, strain paf1, active compounds read low",0.999
same,normalized growth,"locus YCL011C, strain gbp2, active compounds read low",0.988
same,normalized growth,"locus YCL016C, strain dcc1, active compounds read low",0.993
same,normalized growth,"locus YCL029C, strain bik1, active compounds read low",0.899 (active)
same,normalized growth,"locus YCL061C, strain MRC1, active compounds read low",0.997
same,normalized growth,"locus YCL069W, strain vba3, active compounds read low",1.01
same,normalized growth,"locus YCR088W, strain abp1, active compounds read low",1.01
same,normalized growth,"locus YDL005C, strain med2, active compounds read low",1.04
same,normalized growth,"locus YDL035C, strain GPR1, active compounds read low",0.945
same,normalized growth,"locus YDL040C, strain nat1, active compounds read low",1
same,normalized growth,"locus YDL074C, strain BRE1, active compounds read low",0.962
same,normalized growth,"locus YDL101C, strain DUN1, active compounds read low",0.967
same,normalized growth,"locus YDL134C, strain PPH21, active compounds read low",0.972
same,normalized growth,"locus YDL185W, strain tfp1, active compounds read low",0.955
same,normalized growth,"locus YDL192W, strain arf1, active compounds read low",0.954
same,normalized growth,"locus YDR001C, strain nth1, active compounds read low",1.01
same,normalized growth,"locus YDR069C, strain doa4, active compounds read low",0.998
same,normalized growth,"locus YDR101C, strain arx1, active compounds read low",0.899 (active)
same,normalized growth,"locus YDR137W, strain rgp1, active compounds read low",1.02
same,normalized growth,"locus YDR150W, strain NUM1, active compounds read low",0.993
same,normalized growth,"locus YDR159W, strain sac3, active compounds read low",0.941
same,normalized growth,"locus YDR162C, strain NBP2, active compounds read low",0.968
same,normalized growth,"locus YDR195W, strain ref2",1.12
same,normalized growth,"locus YDR297W, strain sur2, active compounds read low",1.01
same,normalized growth,"locus YDR318W, strain mcm21, active compounds read low",0.911 (active)
same,normalized growth,"locus YDR334W, strain swr1, active compounds read low",1.01
same,normalized growth,"locus YDR335W, strain msn5, active compounds read low",0.99
same,normalized growth,"locus YDR388W, active compounds read low",0.947
same,normalized growth,"locus YDR392W, strain spt3, active compounds read low",0.953
same,normalized growth,"locus YDR502C, strain sam2, active compounds read low",0.934
same,normalized growth,"locus YEL003W, strain gim4, active compounds read low",0.999
same,normalized growth,"locus YEL037C, strain rad23, active compounds read low",0.998
same,normalized growth,"locus YEL061C, strain CIN8 (second series), active compounds read low",1.01
same,normalized growth,"locus YEL061C, strain CIN8, active compounds read low",0.98
same,normalized growth,"locus YER015W, strain faa2, active compounds read low",0.975
same,normalized growth,"locus YER016W, strain bim1, active compounds read low",0.989
same,normalized growth,"locus YER110C, active compounds read low",0.968
same,normalized growth,"locus YER111C, strain swi4, active compounds read low",0.996
same,normalized growth,"locus YER155C, strain BEM2 (second series), active compounds read low",0.988
same,normalized growth,"locus YER155C, strain BEM2, active compounds read low",0.973
same,normalized growth,"locus YER167W, strain BCK2, active compounds read low",0.965
same,normalized growth,"locus YFR010W, strain ubp6, active compounds read low",0.978
same,normalized growth,"locus YGL078C, strain dbp3, active compounds read low",0.96
same,normalized growth,"locus YGL086W, strain mad1, active compounds read low",0.932
same,normalized growth,"locus YGL167C, strain pmr1, active compounds read low",1.02
same,normalized growth,"locus YGL173C, strain kem1, active compounds read low",0.967
same,normalized growth,"locus YGL227W, strain vid30, active compounds read low",1
same,normalized growth,"locus YGL240W, strain doc1, active compounds read low",0.967
same,normalized growth,"locus YGL248W, strain PDE1, active compounds read low",0.985
same,normalized growth,"locus YGL253W, strain hxk2, active compounds read low",1
same,normalized growth,"locus YGR078C, strain PAC10, active compounds read low",0.969
same,normalized growth,"locus YGR135W, strain pre9, active compounds read low",0.898
same,normalized growth,"locus YGR229C, strain SMI1, active compounds read low",0.965
same,normalized growth,"locus YGR252W, strain gcn5, active compounds read low",0.956
same,normalized growth,"locus YHR013C, strain ard1, active compounds read low",1.1
same,normalized growth,"locus YHR027C, strain rpn1, active compounds read low",0.998
same,normalized growth,"locus YHR030C, strain SLT2, active compounds read low",0.983
same,normalized growth,"locus YHR079C, strain IRE1 (second series), active compounds read low",0.942
same,normalized growth,"locus YHR094C, strain hxt1, active compounds read low",0.966
same,normalized growth,"locus YHR129C, strain ARP1, active compounds read low",0.966
same,normalized growth,"locus YHR142W, strain chs7, active compounds read low",1.04
same,normalized growth,"locus YHR200W, strain rpn10, active compounds read low",0.927
same,normalized growth,"locus YIL066C, strain RNR3, active compounds read low",0.946
same,normalized growth,"locus YIL073C, strain SPO22, active compounds read low",0.996
same,normalized growth,"locus YIL125W, strain kgd1, active compounds read low",0.982
same,normalized growth,"locus YIR030C, strain dcg1, active compounds read low",0.962
same,normalized growth,"locus YJL092W, strain hpr5, active compounds read low",0.988
same,normalized growth,"locus YJL095W, strain BCK1 (second series), active compounds read low",1.02
same,normalized growth,"locus YJL095W, strain BCK1, active compounds read low",0.933
same,normalized growth,"locus YJL115W, strain asf1, active compounds read low",1.03
same,normalized growth,"locus YJL129C, strain trk1, active compounds read low",1.03
same,normalized growth,"locus YJL134W, strain LCB3, active compounds read low",0.976
same,normalized growth,"locus YJL154C, strain vps35, active compounds read low",1.02
same,normalized growth,"locus YJL164C, strain tpk1, active compounds read low",1.01
same,normalized growth,"locus YJL166W, strain qcr8, active compounds read low",0.99
same,normalized growth,"locus YJL168C, strain set2, active compounds read low",0.961
same,normalized growth,"locus YJL187C, strain SWE1 (second series), active compounds read low",0.952
same,normalized growth,"locus YJL187C, strain SWE1, active compounds read low",1

# Source: PubChem BioAssay AID1159580 (chemical genetic matrix, 2015)
